# Laboratory results as given in the supplement of paper PMC8728848.
# The full list was thinned out, with the strongest signals kept by preference.
# B1: SBD-G4S3-Fc (protein)
# chain: MASIPSSASVQLDSYNYDGSTFSGKIYVKNIAYSKKVTVVYADGSDNWNNNGNIIAASFSGPISGSNYEYWTFSASVKGIKEFYIKYEVSGKTYYDNNNSANYQVSTGGGGSGGGGSGGGGSEFVPRDCGCKPCICTVPEVSSVFIFPPKPKDVLTITLTPKVTCVVVDISKDDPEVQFSWFVDDVEVHTAQTQPREEQFNSTFRSVSELPIMHQDWLNGKEFKCRVNSAAFPAPIEKTISKTKGRPKAPQVYTIPPPKEQMAKDKVSLTCMITDFFPEDITVEWQWNGQPAENYKNTQPIMDTDGSYFVYSKLNVQKSNWEAGNTFTCSVLHEGLHNHHTEKSLSHSPGAA
# B2: Gal-9-hFc (Mus musculus), O08573-2 (protein)
# chain: MALFSAQSPYINPIIPFTGPIQGGLQEGLQVTLQGTTKSFAQRFVVNFQNSFNGNDIAFHFNPRFEEGGYVVCNTKQNGQWGPEERKMQMPFQKGMPFELCFLVQRSEFKVMVNKKFFVQYQHRVPYHLVDTIAVSGCLKLSFITFQTQNFRPAHQAPMAQTTIHMVHSTPGQMFSTPGIPPVVYPTPAYTIPFYTPIPNGLYPSKSIMISGNVLPDATRFHINLRCGGDIAFHLNPRFNENAVVRNTQINNSWGQEERSLLGRMPFSRGQSFSVWIICEGHCFKVAVNGQHMCEYYHRLKNLQDINTLEVAGDIQLTHVQT
# Legend:
# Assay in all cases: glycan array binding signal (z-score within array); higher = stronger binding
# Conditions in all cases: glycan notation: IUPAC condensed, linker removed
# [1] = target: Neu5Ac(a2-6)Gal(b1-4)GlcNAc(b1-3)Gal(b1-4)GlcNAc(b1-3)Gal(b1-4)GlcNAc(b1-2)Man(a1-3)[Neu5Ac(a2-6)Gal(b1-4)GlcNAc(b1-3)Gal(b1-4)GlcNAc(b1-3)Gal(b1-4)GlcNAc(b1-2)Man(a1-6)]GalNAc
# Summary of the method: (§1)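 The Consortium for Functional Glycomics database supplied 3228 glycan arrays, of which those lacking an available protein sequence were dropped. The binding signal, a within-array Z-score, was averaged across arrays of the same protein sequence and across linkers. Negative scores can be read as non-binding.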
# [2] = target: Neu5Ac(a2-8)Neu5Ac(a2-8)Neu5Ac(a2-8)Neu5Ac(a2-3)[GalNAc(b1-4)]Gal(b1-4)Glc
# Summary of the method: as §1
# [3] = target: Neu5Ac(a2-8)Neu5Gc(a2-3)Gal(b1-4)GlcNAc
# Summary of the method: as §1
# Neu5Ac(b2-6)GalNAc = target: Neu5Ac(b2-6)GalNAc
# Summary of the method: as §1
# [4] = target: Neu5Ac9Ac(a2-3)Gal(b1-3)GlcNAc
# Summary of the method: as §1
# [5] = target: Neu5Ac9Ac(a2-6)Gal(b1-4)GlcNAc
# Summary of the method: as §1
# [6] = target: Neu5Gc(a2-3)Gal(b1-3)GlcNAc
# Summary of the method: as §1
# [7] = target: Fuc(a1-2)Gal(b1-3)GalNAc(b1-3)Gal(a1-4)Gal(b1-4)Glc
# Summary of the method: as §1
# [8] = target: Fuc(a1-2)[Gal(a1-3)]Gal(b1-4)GlcNAc(b1-2)Man(a1-3)[Fuc(a1-2)[Gal(a1-3)]Gal(b1-4)GlcNAc(b1-2)Man(a1-6)]Man(b1-4)GlcNAc(b1-4)GlcNAc
# Summary of the method: as §1
# [9] = target: Fuc(a1-2)[Gal(a1-3)]Gal(b1-4)GlcNAc(b1-3)[Fuc(a1-2)[Gal(a1-3)]Gal(b1-4)GlcNAc(b1-6)]GalNAc
# Summary of the method: as §1
# [10] = target: Fuc(a1-2)[Gal(a1-3)]Gal(b1-4)GlcNAc(b1-6)GalNAc
# Summary of the method: as §1
# [11] = target: Fuc(a1-2)[GalNAc(a1-3)]Gal(b1-4)[Fuc(a1-3)]GlcNAc
# Summary of the method: as §1
# [12] = target: Fuc(a1-3)[Gal(b1-4)]GlcNAc(b1-6)GalNAc
# Summary of the method: as §1
# [13] = target: Fuc(a1-3)[Gal3S(b1-4)]Glc
# Summary of the method: as §1
# [14] = target: Gal(a1-3)Gal(b1-4)[Fuc(a1-3)]GlcNAc(b1-2)Man(a1-3)[Gal(a1-3)Gal(b1-4)[Fuc(a1-3)]GlcNAc(b1-2)Man(a1-6)]Man(b1-4)GlcNAc(b1-4)GlcNAc
# Summary of the method: as §1
# Gal(a1-4)GlcNAc = target: Gal(a1-4)GlcNAc
# Summary of the method: as §1
# Gal(b1-3)Gal = target: Gal(b1-3)Gal
# Summary of the method: as §1
# [15] = target: Gal(b1-3)GlcNAc(a1-3)Gal(b1-4)GlcNAc
# Summary of the method: as §1
# Gal(b1-3)GlcNAc(b1-2)Man = target: Gal(b1-3)GlcNAc(b1-2)Man
# Summary of the method: as §1
# [16] = target: Gal(b1-3)GlcNAc(b1-3)Gal(b1-3)GlcNAc
# Summary of the method: as §1
# [17] = target: Gal(b1-3)[Neu5Ac(a2-6)]GalNAc
# Summary of the method: as §1
# [18] = target: Gal(b1-3)[Neu5Ac(a2-6)]GlcNAc(b1-4)Gal(b1-4)Glc
# Summary of the method: as §1
# Gal(b1-4)Gal = target: Gal(b1-4)Gal
# Summary of the method: as §1
# Gal(b1-4)GlcNAc = target: Gal(b1-4)GlcNAc
# Summary of the method: as §1
# [19] = target: Gal(b1-4)GlcNAc(b1-3)Gal(b1-4)GlcNAc(b1-2)Man(a1-3)[Gal(b1-4)GlcNAc(b1-3)Gal(b1-4)GlcNAc(b1-2)Man(a1-6)]Man(b1-4)GlcNAc(b1-4)GlcNAc
# Summary of the method: as §1
# [20] = target: Gal(b1-4)GlcNAc(b1-3)Gal(b1-4)GlcNAc(b1-2)[Gal(b1-4)GlcNAc(b1-3)Gal(b1-4)GlcNAc(b1-6)]Man(a1-6)[Gal(b1-4)GlcNAc(b1-3)Gal(b1-4)GlcNAc(b1-2)Man(a1-3)]Man(b1-4)GlcNAc(b1-4)GlcNAc
# Summary of the method: as §1
# [21] = target: Gal(b1-4)GlcNAc(b1-3)Gal(b1-4)GlcNAc(b1-3)GalNAc
# Summary of the method: as §1
# [22] = target: Gal(b1-4)GlcNAc(b1-3)[GlcNAc(b1-6)]Gal(b1-4)GlcNAc
# Summary of the method: as §1
# Gal3S(b1-4)Glc6S = target: Gal3S(b1-4)Glc6S
# Summary of the method: as §1
# [23] = target: Gal3S(b1-4)[Fuc(a1-3)]GlcNAc6S
# Summary of the method: as §1
# Gal6P(b1-4)GlcNAc = target: Gal6P(b1-4)GlcNAc
# Summary of the method: as §1
# GalNAc(b1-4)GlcNAc = target: GalNAc(b1-4)GlcNAc
# Summary of the method: as §1
# GalNAc4S6S(b1-4)GlcNAc = target: GalNAc4S6S(b1-4)GlcNAc
# Summary of the method: as §1
# Glc(a1-6)Glc(a1-6)Glc = target: Glc(a1-6)Glc(a1-6)Glc
# Summary of the method: as §1
# [24] = target: GlcNAc(b1-2)[GlcNAc(b1-4)]Man(a1-3)[GlcNAc(b1-4)][GlcNAc(b1-2)Man(a1-6)]Man(b1-4)GlcNAc(b1-4)GlcNAc
# Summary of the method: as §1
# [25] = target: GlcNAc(b1-3)Gal(b1-4)GlcNAc(b1-3)Gal(b1-4)GlcNAc(b1-2)Man(a1-3)[GlcNAc(b1-3)Gal(b1-4)GlcNAc(b1-3)Gal(b1-4)GlcNAc(b1-2)Man(a1-6)]Man(b1-4)GlcNAc(b1-4)GlcNAc
# Summary of the method: as §1
# [26] = target: GlcNAc(b1-3)Gal(b1-4)GlcNAc(b1-3)Gal(b1-4)GlcNAc(b1-3)Gal(b1-4)GlcNAc(b1-3)Gal(b1-4)GlcNAc(b1-2)Man(a1-3)[GlcNAc(b1-3)Gal(b1-4)GlcNAc(b1-3)Gal(b1-4)GlcNAc(b1-3)Gal(b1-4)GlcNAc(b1-3)Gal(b1-4)GlcNAc(b1-2)Man(a1-6)]Man(b1-4)GlcNAc(b1-4)GlcNAc
# Summary of the method: as §1
Binder,glycan array binding signal (z-score) [1],glycan array binding signal (z-score) [2],glycan array binding signal (z-score) [3],glycan array binding signal (z-score) (Neu5Ac(b2-6)GalNAc),glycan array binding signal (z-score) [4],glycan array binding signal (z-score) [5],glycan array binding signal (z-score) [6],glycan array binding signal (z-score) [7],glycan array binding signal (z-score) [8],glycan array binding signal (z-score) [9],glycan array binding signal (z-score) [10],glycan array binding signal (z-score) [11],glycan array binding signal (z-score) [12],glycan array binding signal (z-score) [13],glycan array binding signal (z-score) [14],glycan array binding signal (z-score) (Gal(a1-4)GlcNAc),glycan array binding signal (z-score) (Gal(b1-3)Gal),glycan array binding signal (z-score) [15],glycan array binding signal (z-score) (Gal(b1-3)GlcNAc(b1-2)Man),glycan array binding signal (z-score) [16],glycan array binding signal (z-score) [17],glycan array binding signal (z-score) [18],glycan array binding signal (z-score) (Gal(b1-4)Gal),glycan array binding signal (z-score) (Gal(b1-4)GlcNAc),glycan array binding signal (z-score) [19],glycan array binding signal (z-score) [20],glycan array binding signal (z-score) [21],glycan array binding signal (z-score) [22],glycan array binding signal (z-score) (Gal3S(b1-4)Glc6S),glycan array binding signal (z-score) [23],glycan array binding signal (z-score) (Gal6P(b1-4)GlcNAc),glycan array binding signal (z-score) (GalNAc(b1-4)GlcNAc),glycan array binding signal (z-score) (GalNAc4S6S(b1-4)GlcNAc),glycan array binding signal (z-score) (Glc(a1-6)Glc(a1-6)Glc),glycan array binding signal (z-score) [24],glycan array binding signal (z-score) [25],glycan array binding signal (z-score) [26]
B1,1.23,-0.006,7.21,-0.513,0.058,0.039,-0.167,,,,,,,,,,,,,,,,,,,,,,,,,,,,,,
B2,,,,,,,,-0.29,1.3,4.4,0.473,-0.286,0.042,-0.196,-0.043,-0.452,0.036,-0.259,-0.243,0.085,0.317,-0.501,0.307,-0.167,1.94,3.74,0.354,2.07,4.35,3.57,-0.364,-0.176,-0.079,0.138,2.04,0.436,-0.207
